# ChEMBL document CHEMBL4513216, “Probing the Open Global Health Chemical Diversity Library for Multistage-Active Starting Points for Next-Generation Antimalarials” (ACS Infect Dis, 2020)
# About 8,600 (12%) of roughly 69,000 compounds showed an effect of 50% or more. Many of the other results were omitted from the sample, so strong results are more common in it than they were.
# Test system: Plasmodium berghei
# Experiment: Screen against P. berghei liver stage (PbLuc), transformed with Luciferase, at 10uM
# Assay type: functional, HepG2
# Details: tested at 10 uM
row,SMILES,INHIBITION [%]
1,CN1CCc2c(CNc3ncccn3)n[nH]c2C1,27.5
2,CN(Cc1cn2c(n1)CN(Cc1ccsc1)CC2)Cc1ccco1,31.1
3,COc1ccc2nnc(CCC(=O)Nc3nc4c(s3)CCCC4)n2n1,-2.09
4,Cc1cc(C)c(CNC(=O)NCCC2CCCO2)c(=O)[nH]1 (centres undefined),1.82
5,O=C(O)c1cc2c(nc1N1CCCC1)CCN(C1CCOCC1)CC2,-15.3
6,Cc1nc(C2CCCN2CC(=O)NCCOc2ccccc2)no1 (centres undefined),50.4
7,OCc1cc2ccccc2nc1N1CCCC1,16.8
8,CCS(=O)(=O)N1CCc2c(COCCN(C)C)cncc2C1,24
9,O=C(NCCn1ccnc1-c1cc2n(n1)CCNC2)c1ccc(F)cc1,8.08
10,Cc1ccccc1-c1noc(CN2CCn3c(nnc3C3CC3)C2)n1,55.9
11,CCN(Cc1ccc(OC)c(F)c1)Cc1nc2c(cnn2C)c(=O)[nH]1,11.6
12,Cc1ncc(CN2CCN(C(=O)C3CCC3)[C@@H]3CS(=O)(=O)C[C@@H]32)cn1,14.8
13,CC(CO)CN(Cc1ccccc1)C(=O)c1csc(CN(C)C)n1 (centres undefined),13.7
14,O=C(CCS(=O)(=O)c1ccccc1)N1CCCC(n2cccn2)C1 (centres undefined),34.5
15,Cc1noc(C)c1CN1CCc2ncnc(-c3cnn(C)c3)c2CC1,43
16,CCOc1ccc(C(F)(F)F)cc1NC(=O)N1CCC(C(N)=O)CC1,-3.21
17,O=C(NCC1(Sc2ccccc2)CC1)c1c[nH]nn1,20.8
18,O=C(CSc1nc2n[nH]cc2c(=O)n1-c1ccccc1)N1CCOCC1,13.9
19,Cc1[nH]c(=O)[nH]c(=O)c1CC(=O)N1CCCN(CC2CC2)C(C(C)C)C1 (centres undefined),-69.3
20,COc1cccc(-c2noc(C3CCN(Cc4cn(C)nc4C)C3)n2)c1 (centres undefined),84.8
21,Cc1cc(C)cc(CN2CCN(Cc3cc(C#N)n(C)c3)CC2=O)c1,11.8
22,Cc1cccc(-c2nc(C)nn2CC(=O)NC(C)C)c1,22.3
23,CCNc1nc(-c2cccnc2)c(-c2ccnc(NS(C)(=O)=O)n2)s1,47.1
24,CCS(=O)(=O)CCSc1ccc(Cl)cc1,18.6
25,Cc1cc(N2CCC(Cc3cccnc3)CC2)ncn1,39.7
26,CS(=O)(=O)c1ccc(NC(=O)N2C[C@H](O)[C@@H](N3CCOCC3)C2)cc1,67.5
27,Cc1noc([C@]23COC[C@H]2CN(C(=O)N2CCCC2)C3)n1,15.8
28,CC(C)c1cnc(CN(C)C2CCN(CCS(C)(=O)=O)C2)o1 (centres undefined),38.5
29,N#Cc1cc(F)ccc1NCC1CCN(S(=O)(=O)C(F)F)CC1,65.3
